Data: PubChem BioAssay AID463115 (University of Pittsburgh Molecular Library Screening Center, 2010)
Hit rate of the full screen: of about 220,000 compounds, about 130 (0.059%) were called active. No stated cut-off is given here; in the data, active means inhibition above about 25%; inactive means the rest. The list comes from a sample in which actives are over-represented; it also holds similar structures and randomly drawn compounds.

Each compound was assayed against Furin (Homo sapiens) (UniProt P09958) (assay: human furin inhibitors, primary screen, biochemical, fluorescence intensity (AID 463115)). Conditions: purified furin, fluorogenic substrate cleavage, stronger effect = higher value; at 30 µM unless noted.
Sequence of Furin (Homo sapiens) (P09958 108-714 limits assumed): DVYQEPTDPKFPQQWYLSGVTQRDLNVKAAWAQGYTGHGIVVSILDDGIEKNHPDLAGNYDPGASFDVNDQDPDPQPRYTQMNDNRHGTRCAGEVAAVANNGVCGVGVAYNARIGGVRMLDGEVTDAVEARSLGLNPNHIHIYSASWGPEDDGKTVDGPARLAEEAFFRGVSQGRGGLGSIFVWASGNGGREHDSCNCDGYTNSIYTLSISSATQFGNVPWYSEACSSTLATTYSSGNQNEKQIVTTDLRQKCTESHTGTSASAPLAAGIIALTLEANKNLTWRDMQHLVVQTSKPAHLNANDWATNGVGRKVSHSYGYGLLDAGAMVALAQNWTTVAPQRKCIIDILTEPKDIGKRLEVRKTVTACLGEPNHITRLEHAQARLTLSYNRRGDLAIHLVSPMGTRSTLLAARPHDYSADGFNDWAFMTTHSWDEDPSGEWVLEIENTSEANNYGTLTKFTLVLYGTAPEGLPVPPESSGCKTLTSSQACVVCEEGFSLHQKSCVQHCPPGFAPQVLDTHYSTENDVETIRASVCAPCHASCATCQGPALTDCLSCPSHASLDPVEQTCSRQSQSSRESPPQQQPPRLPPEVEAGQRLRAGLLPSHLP
With COc1ccc(NC(=O)C(NC(C)=O)C(=O)NCc2ccccc2Cl)cc1 (centres undefined) the inhibition was -24.7% [at 20 µM] (inactive).
CSc1ccccc1-c1nnc(-c2ccc(Cl)cc2)o1 was tested, and the inhibition was -17.9% [at 20 µM] (inactive).
CSc1nc(C)nc(C2CC2)c1C#N was tested, and the inhibition was -16.6% (inactive).
O=C1CCCC(O)=C1C=NCCc1ccccc1 was tested, and the inhibition was -20.8% (inactive).
In the case of CC12CN3CCN(CC(C3)/C1=N\NC(=O)c1ccccc1N)C2, the inhibition is reported as -14.7% (inactive).
With CNC(=O)c1[nH]cnc1C(=O)N[C@@H](CC(C)C)C(=O)OCc1ccccc1 the inhibition was -29.8% (inactive).
With C=CC(COCc1ccccc1)N(Cc1ccccc1)S(=O)(=O)c1ccccc1Br (centres undefined) the inhibition was -14.6% (inactive).
In the case of O=C(O)Cc1csc(NC(=O)CSc2nnnn2-c2ccc(O)cc2)n1, the inhibition is reported as -27.1% (inactive).
With COC(=O)c1sc(NC(=S)NC(=O)c2ccc(C)cc2)nc1C the inhibition was -11.8% (inactive).
COc1cccc(/C=N/NC(=O)CNC(=O)c2ccc(S(=O)(=O)N3CCOCC3)cc2)c1OC was tested, and the inhibition was -9.37% (inactive).
With Cn1c(CCCOc2ccc(Cl)cc2Cl)n[nH]c1=S the inhibition was -27% (inactive).
With Cc1cc(C(=O)N2CCC(C(=O)O)CC2)c(C(F)(F)F)o1 the inhibition was -9.96% (inactive).
Cc1ccc(N(Cc2cc3ccccc3[nH]c2=O)C(=O)c2cccs2)cc1 was tested, and the inhibition was -16% (inactive).
In the case of CC1=NN(C(=O)Cc2ccc(C)cc2)C(O)(c2cccnc2)C1 (centres undefined), the inhibition is reported as -14% [at 20 µM] (inactive).
COc1ccc(/C=C/C(=O)c2ccc(NS(=O)(=O)c3ccc(C)cc3)cc2)cc1O was tested, and the inhibition was -7.18% (inactive).
With Cc1ccc(-n2nc3cc(C)c(NC(=O)c4cccnc4)cc3n2)cc1 the inhibition was 34.8% [at 20 µM] (active).
In the case of O=C(/C=C/c1ccc(Cl)cc1)Nc1ccc(Br)cn1, the inhibition is reported as -19.6% (inactive).
For CC(C)C1Nc2c(C(=O)O)cccc2C(Nc2ccccc2C(=O)O)C1(C)C (centres undefined), the inhibition was -28% (inactive).
O=C1CC(Cc2ccc(Cl)cc2)C(=O)N1c1cc(Cl)ccn1 (centres undefined) was tested, and the inhibition was 7.89% (inactive).
For C=CCC(CC=C)(C(N)=O)c1ccccc1, the inhibition was -29.7% (inactive).
NC(N)=NCCCc1cn(CC(=O)N2CCNCC2)nn1 was tested, and the inhibition was -18.6% (inactive).
With CCN=C1S/C(=C\c2cc(Br)ccc2OCC(=O)OCC)C(=O)N1CC the inhibition was -4.2% (inactive).
For CCn1c(-c2cccnc2Cl)nc2cc(C)c(C)cc21, the inhibition was -16.4% (inactive).
With O=C(Nc1cccnc1)c1cc2cc(Br)ccc2oc1=O the inhibition was -18% (inactive).
With CCCCc1ccc(NC(=S)N2CCCC(CO)C2)cc1 (centres undefined) the inhibition was -6.03% (inactive).
In the case of Cc1oc(-c2ccccc2Cl)[n+]([O-])c1C, the inhibition is reported as -9.84% [at 20 µM] (inactive).
For CCCc1c(C(=O)O)cnn1-c1ccc(Cl)cc1, the inhibition was -33.8% (inactive).
In the case of Cc1ccc2nc(COc3ccc(N(C)S(=O)(=O)c4ccccc4)cc3)cc(=O)n2c1, the inhibition is reported as -21.2% (inactive).
With CC1CCCC(C)N1/N=C/c1ccccc1OC(F)F (centres undefined) the inhibition was -34.3% (inactive).
For CC(C)C(=O)NCc1cc(-c2ccc(Cl)cc2)no1, the inhibition was 2.24% (inactive).
With Fc1ccccc1OCCCCn1cncn1 the inhibition was -28.7% [at 20 µM] (inactive).
In the case of CC(NC(=O)C(C)(C)C)C(c1cccs1)N1CCN(Cc2ccccc2)CC1 (centres undefined), the inhibition is reported as -27.5% (inactive).
For COCCN1C(=O)N[C@@H](CCc2ccccc2)[C@H](C(C)=O)[C@H]1C, the inhibition was -15.4% (inactive).
CSc1ccc(C#N)cc1NC(=O)c1ccc(Cl)cc1 was tested, and the inhibition was -25.3% [at 20 µM] (inactive).
With Cc1nnsc1C(=O)N/N=C/c1cccc(C(F)(F)F)c1 the inhibition was 0.985% (inactive).
With CC(C)NC(=O)C(=O)N/N=C/c1ccco1 the inhibition was -9.76% [at 20 µM] (inactive).
With CC(=O)c1sc(NC(=O)c2ccc(C)cc2)nc1C the inhibition was 26.4% [at 20 µM] (active).
CN(C)c1ccnc2sc3c(=O)n(-c4ccc(Cl)cc4)cnc3c12 was tested, and the inhibition was -7.85% [at 20 µM] (inactive).
With C=C(C)Cn1c(C)cc(C)c(S(=O)(=O)c2ccccc2C)c1=O the inhibition was 5.86% [at 20 µM] (inactive).
For CCCC1OC23CCCCC2C(C#N)(C#N)C1(C#N)C(=N)O3 (centres undefined), the inhibition was -12.5% (inactive).
With O=C(NCc1ccco1)C(=O)c1cn(CC(=O)N2CCCCCC2)c2ccccc12 the inhibition was -16.3% (inactive).
With O=C(NC1CCN(Cc2ccccc2)CC1)c1cc(Br)c(Br)[nH]1 the inhibition was -27.8% (inactive).
In the case of CCOCN(C(=O)Cn1c(C(C)O)nc2ccccc21)c1c(C)cccc1CC (centres undefined), the inhibition is reported as -22.3% [at 20 µM] (inactive).
With COc1ccc(C(=O)NC(=S)Nc2ccc(Cl)cn2)cc1OC the inhibition was -15.4% (inactive).
With C=C(C)C1CC=C(C)/C(=N/NC(=O)CCCNc2cccc(C)c2)C1 (centres undefined) the inhibition was -8.06% (inactive).
For C#CCO[C@@H]1C[C@H](n2cnc3c(=O)[nH]c(NC(=O)C(C)C)nc32)O[C@@H]1CO, the inhibition was -9.33% (inactive).
In the case of O=C(Nc1ccccc1-c1nnn(CC(=O)N2CCCc3ccccc32)n1)c1cccc(Cl)c1, the inhibition is reported as -12.2% [at 20 µM] (inactive).
O=C(/C=C/c1ccccc1)Nc1nnc(SCC(=O)c2ccc3ccccc3c2)s1 was tested, and the inhibition was -20.8% (inactive).
In the case of COC(=O)C1=C(N)Oc2c(oc(CO)cc2=O)C1c1c(F)cccc1Cl (centres undefined), the inhibition is reported as -27.8% (inactive).
With COC(=O)/C=C/C(=O)NCc1ccco1 the inhibition was -23.2% [at 20 µM] (inactive).
With CCC(=O)NC(Nc1nc2ccc(C)cc2s1)(C(=O)OC)C(F)(F)F (centres undefined) the inhibition was -11.3% [at 20 µM] (inactive).
For COc1ccccc1N1CCN(/N=C\C(Br)=C\c2ccccc2)CC1, the inhibition was -19% (inactive).
For Cn1c(=O)c2c(ncn2CC(COCc2ccccc2Cl)OCc2ccccc2Cl)n(C)c1=O (centres undefined), the inhibition was -9.34% [at 20 µM] (inactive).
In the case of Cc1nn(C)cc1C(=O)Nc1ccccc1Br, the inhibition is reported as -17.2% (inactive).
With CC1(C)CC(=O)C(N=Nc2ccc(S(=O)(=O)N3CCCCCC3)cc2)=C(O)C1 the inhibition was -26.5% (inactive).
CC(C)C(O)C1CCN(Cc2nc(Cc3ccccc3Cl)no2)CC1 (centres undefined) was tested, and the inhibition was -21.2% (inactive).
For OCCC1CN(Cc2cccn2-c2nccs2)CCN1CCc1ccccc1 (centres undefined), the inhibition was -12.8% (inactive).
O=C(O)C1C2CC2CN1C(=O)c1ccc(Cl)cc1Cl (centres undefined) was tested, and the inhibition was -14.1% (inactive).
Cc1cc(Nc2ccc(N3CCOCC3)cc2)c2cccc(C)c2n1 was tested, and the inhibition was 3.96% (inactive).
